Drawing on PubChem BioAssay (NCATS), this text covers Potency for 40 compounds.

Results filed as inconclusive are left out. Calls of active or inactive are those of the source. The call rests on the fitted dose curve. A value given as a limit tells only on which side of the number the result lay.
Potency means the concentration at half of the fitted maximal effect.

A short description of this assay: Cell Viability - MRC5 (AID 434).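 Further: potency reflects cytotoxicity seen as loss of intracellular ATP.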 The settings on record: MRC5 lung fibroblast viability, qHTS. The source says:
NIH Chemical Genomics Center [NCGC]
NIH Molecular Libraries Screening Centers Network [MLSCN]
National Institutes of Environmental Health Sciences [NIEHS]
National Toxicology Program [NTP]
We have developed a 1536-well cell-based assay for quantitative high throughput screening (qHTS) against a number of cell lines to determine in vitro cytotoxicity of small molecules. This particular assay uses the MRC5 cell line which is derived from normal human lung fibroblasts.
NCGC Assay Protocol Summary:
The CellTiter-Glo luminescent cell viability assay (Promega) is a homogeneous method to measure the number of viable cells in culture. The end point readout of this assay is based on quantitation of intracellular ATP, an indicator of metabolic activity, using the luciferase reaction. Luciferase catalyzes the oxidation of beetle Luciferin to oxyluciferin and light in the presence of ATP. The luminescent signal is proportional to amount of ATP present.
Using the CellTiter-Glo luminescent cell viability assay, the amount of cellular ATP was measured in the MRC5 cell line with complete culture medium following compound treatment for 40 hours. The assay was performed in opaque white Kalypsys 1536-well plates. In the screen, tamoxifen and doxorubicin were used as positive controls. Library compounds were measured for their ability to cause acute toxicity in the cell line, as reflected by a decrease in intracellular ATP levels, in a concentration-dependent manner. Data were normalized to the controls for basal activity (DMSO only) and 100% inhibition (100 uM tamoxifen). AC50 values were determined from concentration-response data modeled with the standard Hill equation.
qHTS protocol for CellTiter Glo MRC5 cellular assay
[Step] [Parameter] [Value] [Description]
1. Reagent; 5 uL; 1500 MRC5 cells/well
2. Time; 5 hr; 37 °C incubation
4. Controls; 23 nL; Tamoxifen 0.34 uM to 100 uM & Doxorubicin 0.02 nM to 100 uM
5. Time; 40 hr; 37 °C incubation
6. Reagent; 5 uL; CellTiter Glo reagent
7. Time; 20 min; Room Temperature
8. Detection; Luminescence; Viewlux plate reader
Keywords: cell viability, cytotoxicity, MRC5 cell line, luminescence, NTPHTS, NTPHTS_NCGC, NIEHS, EPA, DSSTox, MLSMR, MLSCN, NIH Roadmap, qHTS, NCGC
On the technique in general: In qHTS, concentration-response curves come from the screen itself.
Regarding `c1ccc(Nc2ccc(Nc3ccccc3)cc2)cc1`, the Potency was > 92 µM (inactive). On to `C=C(Cl)CCl`, for which the Potency is > 92 µM (inactive). As for `Oc1ccc(Cl)c(Cl)c1`, the figure is > 92 µM (inactive); as for `Oc1cccc(Cl)c1`, > 92 µM (inactive); as for `ClC(Cl)C(Cl)Cl`, > 92 µM (inactive). With `O=[N+]([O-])c1cc(Cl)c(Cl)cc1Cl` the figure was > 92 µM (inactive). For the compound `CN(C)C(=O)Nc1ccc(Cl)cc1`, the Potency is > 92 µM (inactive). Consider `FC(Cl)(Cl)Cl`, for which the Potency was > 92 µM (inactive). As for `Cc1cccc(C)c1N`, the Potency was > 92 µM (inactive). With `Brc1ccc(Oc2ccc(Br)cc2Br)c(Br)c1` the figure was > 92 µM (inactive). Consider `Nc1ccc([N+](=O)[O-])cc1N`, for which the Potency was > 92 µM (inactive). For `CC(C)OC(=O)Cc1ccccc1`, the Potency was > 92 µM (inactive). For `ClC(Br)Br`, the Potency is > 92 µM (inactive).

For the compound `CCOP(=O)(OCC)OCC`, the Potency is > 92 µM (inactive). As for `Nc1cc(Cl)ccc1O`, the Potency was > 92 µM (inactive). Regarding `Clc1cc(Cl)c(Cl)c(Cl)c1`, the Potency was > 92 µM (inactive). For `ClCc1ccccc1`, the Potency is > 92 µM (inactive). Turning to `Brc1cccc(-c2ccccc2)c1`, the Potency was > 92 µM (inactive).

Turning to `CN(C)N=O`, the Potency is > 92 µM (inactive). Consider `CCC(Cl)[N+](=O)[O-]` (stereo not given), for which the Potency is > 92 µM (inactive).

On to `C=CCO`, for which the Potency is > 92 µM (inactive). With `C=CC(=O)OC` the figure was > 92 µM (inactive); with `CCCCOC(=O)c1ccccc1N`, > 92 µM (inactive).

With `O=C(O)C(Br)CBr` (stereo not given), the Potency is > 92 µM (inactive). In the case of `C=CC=O`, the Potency was > 92 µM (inactive). In the case of `O=[N+]([O-])c1ccccc1CCl`, the Potency is > 92 µM (inactive).

For `CNC(=O)O/N=C/C(C)(C)S(C)=O` (stereo not given), the Potency is > 92 µM (inactive). As for `c1ccoc1`, the figure is > 92 µM (inactive); as for `O=C(Cc1ccccc1)OCc1ccccc1`, > 92 µM (inactive); as for `[O-][Cl+2]([O-])O`, > 92 µM (inactive). Turning to `O=C(O)c1cccc(Cl)c1`, the Potency is > 92 µM (inactive). For the compound `O=C(O)C(Cl)Br` (stereo not given), the Potency was > 92 µM (inactive). Consider `Nc1ccc([N+](=O)[O-])cc1[N+](=O)[O-]`, for which the Potency was > 92 µM (inactive). Take `C=CC(=O)OCCN(C)C`: the Potency was > 92 µM (inactive). As for `Cc1ccc2c(C)cccc2c1`, the Potency was > 92 µM (inactive). Turning to `Clc1ccc(C(Cl)(Cl)Cl)c(Cl)c1`, the Potency is > 92 µM (inactive). As for `N#CCc1ccccc1`, the figure is > 92 µM (inactive). `ClC(Cl)(Cl)C(Cl)(Cl)Cl`: the Potency is > 92 µM (inactive). With `C1CC2OC2CC1C1CO1` (stereo not given), the Potency is > 92 µM (inactive). With `Cl/C=C/CCl` the figure was > 92 µM (inactive).
